Our source for the outcome and AC50 values is PubChem BioAssay (EPA / NIEHS).

Molecules are shown by their SMILES. Inconclusive results are not listed. More than one record can exist for a structure, and the calls need not agree. Calls of active or inactive are those of the source. The calls were made as follows: active = hit-call score of the fitted dose curve at least 0.9, where 1 is the maximum; inconclusive = response in the unintended direction; inactive = score below 0.9.

In this assay the target is Cellular tumor antigen p53 (Homo sapiens) (UniProt P04637). Kind of assay: TOX21_p53_BLA_p2_ratio: Tox21 HCT-116 p53 Agonism Beta-lactamase Assay, Ratio, Phase 2 (AID 2283592). The text has this: TOX21_p53_BLA_p2 is a cell-based, single-readout assay that uses HCT116, a human intestinal cell line, […] in a 1536-well plate.TOX21_p53_BLA_p2_ratio is an assay readout measuring reporter gene via receptor activity and designed using inducible reporter (beta lactamase induction) detected with GAL4 b-lactamase reporter gene. The signal is derived from the ratio of cleaved (ch2) to uncleaved (ch1) reporter gene substrate used as the measure of target activity.Data from the assay component TOX21_p53_BLA_p2_ratio was analyzed into 1 assay endpoint. This assay endpoint, TOX21_p53_BLA_p2_ratio, was analyzed in the positive analysis fitting direction relative to DMSO as the negative control and baseline of activity. Using a type of inducible reporter, gain-of-signal activity can be used to understand changes in the reporter gene as they relate to the gene TP53. Furthermore, this assay endpoint can be referred to as a primary readout, because this assay has produced multiple assay endpoints and this ratio serves a reporter gene function to understand target activity. To generalize the intended target to other relatable targets, this assay endpoint is annotated to the DNA binding intended target family, where the subfamily is tumor suppressor.
Cellular tumor antigen p53 (Homo sapiens), sequence (P04637 whole entry, looked up, the tested form may be a part): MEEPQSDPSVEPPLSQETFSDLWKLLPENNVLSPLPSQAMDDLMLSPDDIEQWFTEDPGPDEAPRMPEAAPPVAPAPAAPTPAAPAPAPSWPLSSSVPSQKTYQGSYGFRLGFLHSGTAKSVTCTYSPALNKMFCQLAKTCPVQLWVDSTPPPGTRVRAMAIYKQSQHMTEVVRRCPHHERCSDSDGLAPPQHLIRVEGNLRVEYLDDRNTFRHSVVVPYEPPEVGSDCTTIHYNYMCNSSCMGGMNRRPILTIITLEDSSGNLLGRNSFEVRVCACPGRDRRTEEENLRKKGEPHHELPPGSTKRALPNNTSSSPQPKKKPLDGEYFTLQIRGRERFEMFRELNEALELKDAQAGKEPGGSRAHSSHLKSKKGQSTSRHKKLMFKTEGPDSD
Thawing Method: Place 14 mL of pre-warmed thaw medium into a 15 mL of conical tub. Remove the vial of cells to be thawed from liquid nitrogen and thaw rapidly by placing at 37C in a water bath with gentle agitation for 1-2 minutes. Decontaminate the vial by wiping with 70% ethanol before opening in a biological safety cabinet. Transfer the vial contents drop-wise into 14 mL of thaw medium in a sterile 15-mL conical tub. Centrifuge cells at 900 rpm for 4 minutes and resuspend in thaw medium. Transfer contents to the T75 tissue culture flask containing Thaw Medium and place flask in a humidified 37C/5% CO2 incubator. Switch to growth medium at first passage.Propagation Method: Aspirate medium, rinse once in DPBS, add 0.25% Trypsin/EDTA and swirl to coat the cell evenly. Add an equal volume of Growth Medium to inactivate Trypsin after 2-3 minutes incubation at 37C. Centrifuge cells at 900 rpm for 4 minutes and resuspend in growth medium. Cell should be passage or fed at least twice a week.Assay Protocol: Harvest cells from culture in growth medium and resuspend in assay medium. 2.2 Dispense 4000 cells/5 uL/well into 1536-well black/clear bottom plates using a Multidrop dispenser. After the cells were incubated at 37C for 5 hours, 23 nL of compounds dissolved in DMSO were transferred to the assay plate by a PinTool resulting in a 217-fold dilution. Incubate the plates for 16 hours at 37C, 5% CO2. Add 1 uL of 6X LiveBLAzer FRET B/G (CCF4-AM) Substrate Mixture to each well using a BioRAPTR dispenser and incubate the plates at room temperature for 2 hours. Measure fluorescence intensity at 460 and 530 nm emission and 405 nm excitation by an Envision detector. Data is expressed as the ratio of 460nm/530nm emissions. Add 4 uL of Cell-titer Glo to each well using BioRAPTR and incubate the plates at room temperature for 2 hours. Measure fluorescence intensity by a VewLux plate reader.
Regarding `Nc1cc(-c2ccncc2)c[nH]c1=O`, the result was inactive.

Turning to `NCCCNCCSP(=O)(O)O`, the outcome was inactive.

For orientation: AC50 means the midpoint of the concentration-response curve, whichever way the signal moves. `CCCCCCCCCCCCCCCCOCCOCCOCCOCCOCCOCCOCCOCCOCCOCCOCCOCCOCCOCCOCCOCCOCCOCCOCCOCCO`: the AC50 was 29.5 µM (active).

Regarding `O=C1C=CC(=O)N1`, the AC50 was 73.5 µM (active).

Take `CCCCC(=O)OCC(=O)[C@]1(O)Cc2c(O)c3c(c(O)c2[C@@H](O[C@H]2C[C@H](NC(=O)C(F)(F)F)[C@H](O)[C@H](C)O2)C1)C(=O)c1c(OC)cccc1C3=O`: the concentration at half-maximal activity (AC50) is 7.68 µM (active).

Consider `CCC(=O)c1ccc(O)cc1`, for which the result was inactive.

With `C[C@H](CS)C(=O)N1CCC[C@H]1C(=O)O`, the result was inactive.

As to `CC[C@@H](C)[C@@H](N)C(=O)O`, the outcome was inactive.

Turning to `CCCc1ccc(C(=O)O)cc1`, the outcome was inactive.

Regarding `CN1C(=O)CC(c2ccccc2)C1=O` (stereo not given), the result was inactive.

With `COc1cc([C@@H]2c3cc4c(cc3C(O[C@@H]3O[C@@H]5COC(c6cccs6)O[C@H]5[C@H](O)[C@H]3O)C3COC(=O)[C@@H]32)OCO4)cc(OC)c1O` (stereo not given in full), the AC50 is 0.717 µM (active).

As to `Clc1ccc(COC(Cn2ccnc2)c2ccc(Cl)cc2Cl)c(Cl)c1` (stereo not given), the AC50 is 17.3 µM (active).

Regarding `CCCCC`, the result was inactive.

Turning to `OC1(c2ccc(Cl)c(C(F)(F)F)c2)CCN(CCCC(c2ccc(F)cc2)c2ccc(F)cc2)CC1`, the concentration at half-maximal activity (AC50) was 19.6 µM (active).

In the case of `CCCCCCCCS(=O)(=O)Cl`, the result was inactive.

Regarding `CN(Cc1cc(Br)cc(Br)c1N)C1CCCCC1`, the outcome was inactive.

Consider `O=[Se](O)O`, for which the result was inactive and the AC50 was 1.79 µM (active).

As to `c1ccc2sc(SSc3nc4ccccc4s3)nc2c1`, the result was inactive.

As to `Oc1ccc2c(c1)OCO2`, the outcome was inactive.

Consider `CC(O)c1ccccc1` (stereo not given), for which the result was inactive.

`NNc1ccc(C(=O)O)cc1`: the result was inactive.

`CN[C@H](CC(C)C)C(=O)N[C@H]1C(=O)N[C@@H](CC(N)=O)C(=O)N[C@H]2C(=O)N[C@H]3C(=O)N[C@H](C(=O)N[C@H](C(=O)O)c4cc(O)cc(O)c4-c4cc3ccc4O)[C@H](O)c3ccc(c(Cl)c3)Oc3cc2cc(c3O[C@@H]2O[C@H](CO)[C@@H](O)[C@H](O)[C@H]2O[C@H]2C[C@](C)(N)[C@H](O)[C@H](C)O2)Oc2ccc(cc2Cl)[C@H]1O`: the result was inactive.

On to `Cc1ccc(S(=O)(=O)NC(=O)NC2CCCCCCC2)cc1`, for which the outcome was inactive.

Turning to `C/C(=C(\CCOC(=O)c1ccccc1)SS/C(CCOC(=O)c1ccccc1)=C(/C)N(C=O)Cc1cnc(C)nc1N)N(C=O)Cc1cnc(C)nc1N`, the outcome was inactive.

On to `CC(=O)NC(Cc1ccccc1)C(=O)O` (stereo not given), for which the outcome was inactive.

As to `O=C1c2c(O)ccc([N+](=O)[O-])c2C(=O)c2c([N+](=O)[O-])ccc(O)c21`, the AC50 is 25.4 µM (active).

With `COCC(=O)O[C@]1(CCN(C)CCCc2nc3ccccc3[nH]2)CCc2cc(F)ccc2[C@@H]1C(C)C`, the AC50 was 22.4 µM (active).

`CC(C)CN(C[C@@H](O)[C@H](Cc1ccccc1)NC(=O)O[C@@H]1CCOC1)S(=O)(=O)c1ccc(N)cc1`: the result was inactive.

Regarding `CN(C)CCCNCCC#N`, the result was inactive.

Take `CN1CCN(CCC=C2c3ccccc3Sc3ccc(S(=O)(=O)N(C)C)cc32)CC1`: the result was inactive.

Take `C=CCOc1c(Br)cc(C(C)(C)c2cc(Br)c(OCC=C)c(Br)c2)cc1Br`: the result was inactive.

As to `COc1ccc(CNCC(O)COc2ccc3[nH]c(=O)ccc3c2)cc1OC` (stereo not given), the outcome was inactive.

As to `CCCCCCC(=O)O[C@H]1CC[C@H]2[C@@H]3CCc4cc(O)ccc4[C@H]3CC[C@]12C`, the outcome was inactive.

Take `CCOC(=O)Nc1ccc(NCc2ccc(F)cc2)nc1N`: the outcome was inactive.

With `O=C(Cl)c1cc(Cl)cc(Cl)c1`, the outcome was inactive.

In the case of `CC(C)CN(C[C@@H](O)[C@H](Cc1ccccc1)NC(=O)O[C@H]1CO[C@H]2OCC[C@H]21)S(=O)(=O)c1ccc(N)cc1`, the result was inactive.

For the compound `O=C(O)c1cc(O)c2c(c1)[C@H]([C@H]1c3cc(C(=O)O)cc(O)c3C(=O)c3c(O[C@@H]4O[C@H](CO)[C@@H](O)[C@H](O)[C@H]4O)cccc31)c1cccc(O[C@@H]3O[C@H](CO)[C@@H](O)[C@H](O)[C@H]3O)c1C2=O`, the outcome was inactive.

On to `Nc1nnc(-c2ccc([N+](=O)[O-])o2)o1`, for which the AC50 was 85.7 µM (active).

For the compound `O=C(O)C(=O)Cc1c[nH]c2ccccc12`, the outcome was inactive.
